Hit rate of the full screen: of about 360,000 compounds, about 4,500 (1.2%) were called active. The sample as a whole holds a higher share of actives than the screen did. Values without a mark were called inactive. Cut-off read from the data, not from the text of the source: active = inhibition above about 30%; inactive = the rest.
Assay: GDH-TPI coupling enzyme inhibitors, primary screen, artefact control for M. tuberculosis FBA inhibitor project, biochemical, absorbance, full deck (AID 588335);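 note: 0% = DMSO wells and 100% = wells lacking the enzyme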
Settings: GDH-TPI coupled enzyme counterscreen, NADH absorbance; at 4.8 µM; hits give high values
In the case of `COc1ccc(-c2ccc(OC(=O)NC3CCS(=O)(=O)C3)cc2)cc1` (centres undefined), the inhibition is reported as -7.23%. `COc1cc(/C=N/NC(=O)Nc2ccccc2)ccc1OCCOc1ccccc1C` gave an inhibition of 18.8%. Compound `Cc1c(S(=O)(=O)N2CC(C)CC(C)C2)c(=O)n(C)c(=O)n1C` (centres undefined) has an inhibition of -4.2%. In the case of `c1ccc(-c2csc(N3CCc4ccccc4C3)n2)cc1`, the inhibition is reported as 2.71%. In the case of `COCCNc1nc(N)c([N+](=O)[O-])c(NCCO)n1`, the inhibition is reported as 26.7%. `Cc1cc(=O)oc2cc(NC(=O)C3CC(=O)N(Cc4ccccc4)C3)ccc12` (centres undefined) showed an inhibition of 19.6%. Compound `c1ccc(-c2nnc3n2NC(c2ccc4c(c2)OCO4)S3)cc1` (centres undefined) has an inhibition of 17.1%. In the case of `CCOc1ncccc1C(=O)N(C)CC(=O)Nc1ccc(F)cc1`, the inhibition is reported as -5.34%. In the case of `O=C(O)CCn1c(O)c(C=C2N=c3ccccc3=N2)sc1=S`, the inhibition is reported as 22.8%. Work on `CC1(C)C[C@H]2C3=CCC4[C@@]5(C)CC[C@H](O)[C@](C)(CO)C5CC[C@@]4(C)[C@]3(C)C[C@@H](O)[C@@]2(CO)[C@@H](O)[C@@H]1O` (some centres undefined) yielded an inhibition of 8.82%. In the case of `COC(=O)c1[nH]c2ccc(Br)cc2c1NC(=O)Oc1ccccc1`, the inhibition is reported as 8.96%. For `C/C(=N\Nc1cccc(C(=O)O)c1)c1ccc2c(c1)Nc1ccccc1S2`, the inhibition was 7.28%. For `COC(=O)c1cc(C(=O)CSc2nc(C)cc(C)n2)ccc1O`, the inhibition was 31.6% (active). Compound `CSCC[C@H](NC(=O)NCc1cccs1)C(=O)O` has an inhibition of -3.14%. In the case of `COC(=O)N/N=C/c1ccc(-c2ccc(Cl)c(Cl)c2)o1`, the inhibition is reported as 31.5% (active). Compound `Cc1cc(C=O)c(C)n1-c1ccc(NC2CCCCC2)c([N+](=O)[O-])c1` has an inhibition of 0.62%. In the case of `O=C1CCCC2=C1C(c1cccs1)n1nc(SCc3ccccc3)nc1N2` (centres undefined), the inhibition is reported as 19.9%. With `COc1ccc(-c2ccc(Nc3ccc(S(=O)(=O)N4CCCC4)cc3)nn2)cc1OC` the inhibition was 50.4% (active). `O=C(COc1ccc2c3c(c(=O)oc2c1)CCCC3)NCC(O)c1ccccc1` (centres undefined) showed an inhibition of 10.6%. Work on `CCNC(=O)c1ccc(OCC(=O)Nc2ccc(F)cc2)c(OC)c1` yielded an inhibition of 0.63%. With `COc1ccc2c(c1)c(C(=O)N/N=C/c1cccs1)c(C)n2C` the inhibition was 38.7% (active). `O=C(C[C@H]1C(=O)N(c2ccc(F)c(F)c2)C[C@@H]1Cc1ccccc1)Nc1ccccc1` gave an inhibition of -1.2%. Compound `O=C(CN1CCN(Cc2ccccc2)CC1)Nc1ccc(F)c(F)c1` has an inhibition of -9.79%. `COc1ccc(O)c(C(=O)c2cnc3onc(C(C)C)c3c2)c1` showed an inhibition of 5.83%.
